According to PubChem BioAssay (NCI):
About 83,000 compounds went through this panel and 20% of them were active in at least one assay; those are over-represented in the sample as a whole.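 Results are percent growth after 48 hours of single-concentration exposure. 100 means growth as in untreated cells, lower positive values show inhibition; negative values down to -100 show cell death.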 A number with no mark means an inactive call. Activity calls are given as the source filed them. The calls were made as follows: active = growth percent below 10; inactive = the rest.

Assays:
Assay in all cases: NCI-60 one-dose screen, 48 h (100 = growth as untreated, 0 = no growth, -100 = all killed)
Settings in all cases: 10 µM unless noted
NCI-H23 lung = system: NCI-H23 lung
NCI-H226 lung = system: NCI-H226 lung
NCI-H322M lung = system: NCI-H322M lung
HOP-62 NSCLC = system: HOP-62 NSCLC
NCI-H460 lung = system: NCI-H460 lung
NCI-H522 lung = system: NCI-H522 lung
A549/ATCC NSCLC = system: A549/ATCC NSCLC
786-0 renal = system: 786-0 renal
COLO 205 colon = system: COLO 205 colon

SMILES | growth (NCI-H23 lung) | growth (NCI-H226 lung) | growth (NCI-H322M lung) | growth (HOP-62 NSCLC) | growth (NCI-H460 lung) | growth (NCI-H522 lung) | growth (A549/ATCC NSCLC) | growth (786-0 renal) | growth (COLO 205 colon)
O=C1C=CC(=O)N1C1CCCCCCCCCCC1 | 89.9% | 82.9% | 95.3% | 101% | 106% | 7.03% (active) | 91.6% | 94.6% | 52.4%
Oc1ccc2ccccc2c1N=Nc1nccs1 | 40% | -0.189% (active) | 15.7% | 20.2% | 10.2% | 178% | 43.6% | -40.2% (active) | 21.4%
O=C1/C(=C/c2ccccc2)CCC/C1=C\c1ccccc1 | 88% | 96% | 94.9% | 109% | 103% | 78.7% | 98.8% | 87.7% | 127%
CN(C)c1ccc(C(C#N)(c2ccccc2)c2ccc(N(C)C)cc2)cc1 | 54.2% | 72.3% | 86.8% | 90.6% | 50.8% | 82.2% | 49.9% | 67.7% | 45.2%
CC(C)N=C(N)/N=C(\N)Nc1ccc2ccc3ccccc3c2c1 | -88.1% (active) | -67.6% (active) | -89.9% (active) | -84.5% (active) | -58.1% (active) | -84.8% (active) | -65.2% (active) | -70.1% (active) | -92% (active)
CCCCN(CCCC)CCCCCCCCCCO | 97% | 105% | 95.1% | 104% | 110% | 75.9% | 115% | 92.1% | 106%
CC(C)=CCCC(C)C1=C(O)C(=O)C(C)=CC1=O (stereo not given) | 97% | 94.8% | 112% | 125% | 124% | -55.5% (active) | 110% | 93.2% | 50.3%
N#Cc1c2ccccc2nc2ccccc12 | 100% | 93.8% | 110% | 108% | 101% | 101% | 92.8% | 97.7% | 107%
CCCCOS(=O)(=O)c1ccccc1 | 104% | 97.9% | 98% | 96.9% | 115% | 111% | 116% | 101% | 134%
CCOc1ccc2c(c1)/C(=C\C=C\C1CC(C)C3CC(OCC)CCC3N1CC)CC(C)N2CC (stereo not given) | 14.5% | 18.1% | 4.18% (active) | 11.6% | 8.11% (active) | -19.3% (active) | 4.18% (active) | 10.3% | -46.7% (active)
O=C1/C(=C\c2ccc([N+](=O)[O-])cc2)CS(=O)(=O)C/C1=C/c1ccc([N+](=O)[O-])cc1 | -83.2% (active) | -67.2% (active) | -93.7% (active) | -95.2% (active) | -54.5% (active) | -79.9% (active) | -50% (active) | -96.5% (active) | -82.4% (active)
COc1ccc2c(c1)c(CC(=O)O)c(C)n2C(=O)c1ccc(Cl)cc1 | 92.5% | 94.8% | 89.7% | 100% | 101% | 97.5% | – | 77.4% | 128%
C/C(=N/NC(N)=S)c1ccc(C)cc1 | 95.4% | 83.5% | 106% | 87.8% | 100% | 94.5% | 87.6% | 101% | 99.1%
COc1ccc(C(OCC2OC(n3ccc(NC(=O)c4ccccc4)nc3=O)C(O)C2O)(c2ccccc2)c2ccccc2)cc1 (stereo not given) | 54.8% | 29.9% | 109% | 85.3% | 15.5% | 67.9% | 28.1% | 52.5% | 39.5%
Nc1cc(-c2ccccc2)ccc1O | 101% | 112% | 87.2% | 122% | 102% | 96.3% | 65.7% | 97.8% | 110%
NNc1ccc(Cl)cc1Cl | 82.7% | 86.3% | 77.3% | 64.9% | 97.5% | 53.6% | 82.9% | 86.5% | 91.5%

SMILES | growth (NCI-H23 lung) | growth (NCI-H226 lung) | growth (NCI-H322M lung) | growth (HOP-62 NSCLC) | growth (NCI-H460 lung) | growth (NCI-H522 lung) | growth (A549/ATCC NSCLC) | growth (786-0 renal) | growth (COLO 205 colon)
CC(=O)Nc1ccc(C(=O)CCl)cc1 | 86.4% | 92.6% | 95.5% | 94% | 80.9% | -65.4% (active) | 98.7% | 16.9% | 3.3% (active)
OC(c1cc2ccc(C(F)(F)F)cc2c2cc(C(F)(F)F)ccc12)C1CCCCN1 (stereo not given) | -95.8% (active) | -71.4% (active) | -91.5% (active) | -100% (active) | -100% (active) | -87.7% (active) | -97% (active) | -85% (active) | -100% (active)
Oc1ccc(Cl)cc1Cc1cc(Cl)ccc1O | -12.5% (active) | 96.7% | 79.6% | 70.6% | 11.5% | 5.48% (active) | 61% | 75.5% | 110%
COc1cc(NCc2ccc3nc(N)nc(N)c3c2C)cc(OC)c1OC (tested in a mixture with another compound) | 16.1% | 47.5% | 51.9% | 29.8% | 14.1% | 22.3% | 36.9% | 15.5% | 40.2%
O=C(CCl)N1c2ccccc2Sc2c1ccc1ccccc21 | 48.6% | 68.1% | 106% | 90.6% | 81.7% | -79.2% (active) | 95.2% | 88.9% | 65.7%
CCOC(=O)C1(C)CCCC1N (stereo not given) | 102% | 99.1% | 101% | 109% | 109% | 102% | 110% | 103% | 131%
N#CC(I)CS(=O)(=O)c1ccccc1 (stereo not given) | 101% | 105% | 124% | 98.6% | 114% | -80.6% (active) | 93.3% | 107% | -27.5% (active)
COc1cc2c(c(OC)c1OC)-c1ccc(NCc3ccccc3)c(=O)cc1[C@@H](NC(C)=O)CC2 | 25.9% | -12.4% (active) | 50.1% | 26.9% | 4.14% (active) | -10.3% (active) | 14.5% | 21.9% | -82.4% (active)
CC12CCC(O)CC1=CCC1C2CCC2(C)C3=NN=CC3CC12 (stereo not given) | 101% | 105% | 118% | 101% | 125% | 105% | 104% | 112% | 112%
Cc1cc(C)c([I+]c2c(C)cc(C)cc2C)c(C)c1 | -29.1% (active) | -1.55% (active) | 46.5% | -78.3% (active) | 1.11% (active) | -66.8% (active) | 6.93% (active) | -89.6% (active) | -94.4% (active)
CCOC(=O)c1c(C)[nH]c2ccc(O)cc12 | 103% | 94.3% | 99.7% | 107% | 98.3% | 52.7% | 95.7% | 100% | 113%
O=C1C=CC(=O)c2c(O)c(CO)c(CO)c(O)c21 | 89.2% | 110% | 119% | 109% | 102% | 56.6% | 99.5% | 93.7% | 12%
CC1(C)N=c2cc3c(cc2N1c1ccc(Cl)cc1)=Nc1ccccc1N3c1ccc(Cl)cc1 | 9.73% (active) | 53% | 75.2% | -19.2% (active) | 46.5% | -22.1% (active) | – | 11.8% | 39.1%
CN(C)c1ccc(/C=C/c2cc[n+](C)c(/C=C/c3ccc(N(C)C)cc3)c2)cc1 | 10.5% | 34.1% | -9.9% (active) | 19.3% | 10.6% | -20.2% (active) | 14.5% | 22.6% | -68.7% (active)
O=[N+]([O-])CC(O)c1ccccc1 (stereo not given) | 93.1% | 97.9% | 118% | 100% | 101% | 97.3% | – | 80.3% | 113%
Cc1cc2cccnc2c2ncccc12 | 18.7% | -2.12% (active) | 40.4% | 12% | 0.789% (active) | 22.1% | 12.3% | 18.9% | 9.8% (active)
